Our source for the Potency and outcome values is PubChem BioAssay (NCATS).

Assay [1] deals with DNA repair nuclease/redox regulator APEX1 (Homo sapiens) (UniProt P27695). In words: qHTS Validation Assay for Inhibitors of the Human Apurinic/apyrimidinic Endonuclease 1 (APE1) (AID 1705; further: potency means the concentration at half of the fitted maximal effect). In short, it runs like this: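 Fluorogenic double-stranded THF abasic-site substrate (5'-TAMRA/3'-BHQ-2), 50 nM final. Enzyme preincubated with compound 15 min at room temperature, then substrate added. Kinetic fluorescence (ex 525/em 598 nm) read three times at 60 s intervals; activity taken as third-minus-first read difference.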
On the technique in general: In qHTS, concentration-response curves come from the screen itself.

Assay [2] is described as follows: Counterscreen for APE1 Inhibitors: Fluorescent Dye Displacement Validation Assay (AID 1707). In short, it runs like this: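 Thiazole Orange displacement from dsDNA: 250 nM ThO with 50 nM TAMRA-labelled abasic-site (tetrahydrofuran) duplex in 50 mM Tris-HCl pH7.5, 50mM NaCl, 2 mM MgCl2, 0.01% Tween-20. Loss of endpoint fluorescence (ex 480 nm, em 540 nm) flags DNA binders.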
On the technique in general: The purpose of a counterscreen is to sort out artefacts and off-target activity.

Assay [3] has as its target Endonuclease 4 (Escherichia coli (strain K12)) (UniProt P0A6C1). Kind of assay: Counterscreen for APE1 Inhibitors: qHTS Validation Assay for Inhibitors of Endonuclease IV (AID 1708). In short, it runs like this:
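2 nM enzyme was preincubated with compounds for 15 min at room temperature in 50 mM Tris-HCl pH 7.5, 50 mM NaCl, 2 mM MgCl2, 1 mM DTT, 0.01% Tween-20. 50 nM THF-abasic TAMRA/BHQ-2 duplex substrate started the reaction.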

A short description of assay [4]: qHTS for differential inhibitors of proliferation of Plasmodium falciparum line 7G8 (AID 1815).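 Further: parasite growth measured after three days of incubation.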 Further: potency means the concentration at half of the fitted maximal effect.
Assay [5] in a line: qHTS for differential inhibitors of proliferation of Plasmodium falciparum line GB4 (AID 1816).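 Further: parasite growth measured after 72 h incubation.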 Further: potency means the concentration at half of the fitted maximal effect. The following applies: Potency: Plasmodium falciparum GB4 proliferation inhibition.
The nature of assay [6]: qHTS for differential inhibitors of proliferation of Plasmodium falciparum line 3D7 (AID 1876). Further: potency means the concentration at half of the fitted maximal effect.
Assay [7] is described as follows: qHTS for differential inhibitors of proliferation of Plasmodium falciparum line D10 (AID 1877).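 Further: parasites grown with compound for 72 h before DNA staining.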 Further: potency means the concentration at half of the fitted maximal effect.
Assay [8] in a line: qHTS for differential inhibitors of proliferation of Plasmodium falciparum line Dd2 (AID 1882). Further: nearly all actives have a fitted effect of over 65% in size. Further: potency means the concentration at half of the fitted maximal effect. To be noted: Potency: Plasmodium falciparum Dd2 proliferation inhibition. In short, it runs like this:
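SYBR Green I DNA fluorescence read-out, ex 485/em 535 nm. Signals were normalized to 0.29 uM artemisinin and DMSO wells, then corrected using vehicle-only plates flanking each stack. Parasite growth ran 72 h in erythrocytes before lysis.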

Assay [9] can be described thus: qHTS for differential inhibitors of proliferation of Plasmodium falciparum line W2 (AID 1883).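 Further: parasites grown with compound for 72 h before lysis and staining.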 Further: potency means the concentration at half of the fitted maximal effect. The following applies: Potency: Plasmodium falciparum W2 proliferation inhibition.
Assay [10] can be described thus: qHTS for differential inhibitors of proliferation of Plasmodium falciparum line HB3 (AID 1886).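 Further: parasites grown with compound for 72 h before SYBR Green readout.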 Further: potency means the concentration at half of the fitted maximal effect. The following applies: Potency: Plasmodium falciparum HB3 proliferation inhibition.
Assay [11] in a line: qHTS Assay for Modulators of Human Peripheral Myelin Protein 22 (PMP22) Expression/Activity (AID 1967; active means well fitted curve in the direction sought with a large enough effect in the signal ratio; the % refers to the signal ratio). In short, it runs like this: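 Mouse MSC80 Schwann cells carrying Pmp22 promoter–green click beetle luciferase plus EF-alpha–red luciferase control, dosed 24 h at 37 °C. Dual-filter luminescence, overlap-corrected; %Activity from green/red ratio normalised to untreated cells, concentration-response curves fitted.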

In assay [12] the target is Ferritin light chain (Equus caballus) (UniProt P02791). Kind of assay: qHTS Validation Assay for Identification of Novel General Anesthetics (AID 2323). Further: series mostly up to about 77 µM. In short, it runs like this: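 Horse-spleen apoferritin (10 uM) in PBS with 50% saturated 1-aminoanthracene; compounds pin-transferred, 10 min at room temperature. Fluorescence read at 380/535 nm, normalized to free 1-AMA and 1-AMA/apoferritin values; four-parameter Hill fit.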

Assay [13] has as its target ATP-dependent DNA helicase Q1 (Homo sapiens) (UniProt P46063). In words: qHTS Validation Assay for Inhibitors of RecQ-Like Dna Helicase 1 (RECQ1) (AID 2353). In short, it runs like this:
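50 nM RECQ1T1 preincubated 15 min with compound in Tris pH 8.0 buffer with MgCl2, DTT, Tween-20 and 2.5 ug/ml poly(dI-dC); started with 200 nM TAMRA/BHQ-2 forked duplex and 2 mM ATP. Unwinding read as fluorescence (525/598 nm), two reads 2 h apart.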

Assay [14] addresses RecQ-like DNA helicase BLM (Homo sapiens) (UniProt P54132). Kind of assay: qHTS Validation Assay for Inhibitors of Bloom's syndrome helicase (BLM) (AID 2364). In short, it runs like this:
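BLM 50 nM in 25 mM Tris-HCl pH 8.0, 5 mM NaCl, 2 mM MgCl2, 1 mM DTT, 0.01% Tween-20, 2.5 ug/ml poly(dI-dC); 15 min cpd preinc, RT. Start: 200 nM forked DNA + 2 mM ATP (final). TAMRA read, 2 reads 2 h apart.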

A short description of assay [15]: Cytometric Cell-Based qHTS for Inhibitors of the mTORC1 Signaling Pathway in MEF (Tsc2-/-, p53-/-) Cells (AID 2660).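 Further: percent of cells above a phospho-rpS6 to PI ratio cutoff in each well; series mostly up to about 38 µM.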 In short, it runs like this:
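Readout: Alexa-488 phospho-rpS6 (Ser235/236) intensity divided by PI intensity, thresholded against 7.5 nM rapamycin wells and reported as % positive cells. PI cell count served as the viability measure. Compound exposure was 24 hrs at 37 degree Celsius.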

Assay [16] can be described thus: High Content Imaging Cell-Based qHTS for Inhibitors of the mTORC1 Signaling Pathway in MEF (Tsc2-/-, p53-/-) Cells (AID 2666).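 Further: percent of cells scored positive for phospho-rpS6 Ser235/236 immunostaining by imaging.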 In short, it runs like this: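 Read-out: % positive cells per well, with thresholds from highest- and lowest-signal wells, based on phospho-rpS6 (Ser235/236) intensity normalized to Hoechst nuclear stain. Cells: Tsc2-/-, p53-/- MEFs carrying empty vector; compound 24 hrs, 37 degree Celsius.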

A short description of assay [17]: High Content Imaging Cell-Based qHTS for Inhibitors of the mTORC1 Signaling Pathway in MEF Cells (AID 2667).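 Further: Tsc2-/- p53-/- MEFs stably re-expressing wild-type Tsc2 exposed 24 h; series mostly up to about 38 µM.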 In short, it runs like this: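 MEF (Tsc2-/-, p53-/-, WT Tsc2 re-expressed); cpd 24 h, 37 °C; PFA fix; Alexa-488 anti-p-rpS6 Ser235/236, PI, Hoechst; IN Cell imaging; Hoechst/Alexa-488 intensity ratio; % active cells, thresholds set from rapamycin and DMSO wells.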

Results filed as inconclusive are left out. Activity calls are given as the source filed them. Unless noted, the call rests on the fitted dose curve; in most records, active means well fitted curve in the direction sought with a large enough effect; inconclusive means small, poorly fitted or top-dose-only effect, or another doubt; inactive means no such curve, though single readings can be large; an effect the other way counts as inactive or inconclusive.

Chain of DNA repair nuclease/redox regulator APEX1 (Homo sapiens) (P27695 whole entry, looked up): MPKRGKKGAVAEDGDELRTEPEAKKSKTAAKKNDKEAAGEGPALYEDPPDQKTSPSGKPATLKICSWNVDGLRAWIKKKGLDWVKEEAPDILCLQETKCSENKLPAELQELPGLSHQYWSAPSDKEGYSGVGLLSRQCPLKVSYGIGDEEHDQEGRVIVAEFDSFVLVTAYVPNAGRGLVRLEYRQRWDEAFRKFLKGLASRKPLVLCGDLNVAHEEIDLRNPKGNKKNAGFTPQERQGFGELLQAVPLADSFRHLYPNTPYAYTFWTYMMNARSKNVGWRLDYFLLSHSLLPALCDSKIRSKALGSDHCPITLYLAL
Chain of ATP-dependent DNA helicase Q1 (Homo sapiens) (P46063 whole entry, looked up): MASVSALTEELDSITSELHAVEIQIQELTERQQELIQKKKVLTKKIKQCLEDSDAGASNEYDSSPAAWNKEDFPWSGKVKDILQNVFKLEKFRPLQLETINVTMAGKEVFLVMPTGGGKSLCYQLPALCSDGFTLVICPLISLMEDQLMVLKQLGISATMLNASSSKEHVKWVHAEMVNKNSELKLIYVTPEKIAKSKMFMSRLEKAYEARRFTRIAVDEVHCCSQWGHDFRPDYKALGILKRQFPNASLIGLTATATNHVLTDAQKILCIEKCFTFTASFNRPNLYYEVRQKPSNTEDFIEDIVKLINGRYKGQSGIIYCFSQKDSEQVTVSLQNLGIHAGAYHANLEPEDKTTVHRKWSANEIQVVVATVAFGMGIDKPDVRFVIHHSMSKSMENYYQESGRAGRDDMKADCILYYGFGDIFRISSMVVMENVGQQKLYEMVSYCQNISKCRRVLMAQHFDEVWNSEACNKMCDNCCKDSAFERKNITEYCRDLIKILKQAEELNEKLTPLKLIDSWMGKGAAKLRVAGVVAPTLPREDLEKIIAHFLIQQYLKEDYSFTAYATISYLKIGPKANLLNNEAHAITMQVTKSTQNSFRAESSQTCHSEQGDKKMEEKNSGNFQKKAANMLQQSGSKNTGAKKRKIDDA
Chain of RecQ-like DNA helicase BLM (Homo sapiens) (P54132 whole entry, looked up): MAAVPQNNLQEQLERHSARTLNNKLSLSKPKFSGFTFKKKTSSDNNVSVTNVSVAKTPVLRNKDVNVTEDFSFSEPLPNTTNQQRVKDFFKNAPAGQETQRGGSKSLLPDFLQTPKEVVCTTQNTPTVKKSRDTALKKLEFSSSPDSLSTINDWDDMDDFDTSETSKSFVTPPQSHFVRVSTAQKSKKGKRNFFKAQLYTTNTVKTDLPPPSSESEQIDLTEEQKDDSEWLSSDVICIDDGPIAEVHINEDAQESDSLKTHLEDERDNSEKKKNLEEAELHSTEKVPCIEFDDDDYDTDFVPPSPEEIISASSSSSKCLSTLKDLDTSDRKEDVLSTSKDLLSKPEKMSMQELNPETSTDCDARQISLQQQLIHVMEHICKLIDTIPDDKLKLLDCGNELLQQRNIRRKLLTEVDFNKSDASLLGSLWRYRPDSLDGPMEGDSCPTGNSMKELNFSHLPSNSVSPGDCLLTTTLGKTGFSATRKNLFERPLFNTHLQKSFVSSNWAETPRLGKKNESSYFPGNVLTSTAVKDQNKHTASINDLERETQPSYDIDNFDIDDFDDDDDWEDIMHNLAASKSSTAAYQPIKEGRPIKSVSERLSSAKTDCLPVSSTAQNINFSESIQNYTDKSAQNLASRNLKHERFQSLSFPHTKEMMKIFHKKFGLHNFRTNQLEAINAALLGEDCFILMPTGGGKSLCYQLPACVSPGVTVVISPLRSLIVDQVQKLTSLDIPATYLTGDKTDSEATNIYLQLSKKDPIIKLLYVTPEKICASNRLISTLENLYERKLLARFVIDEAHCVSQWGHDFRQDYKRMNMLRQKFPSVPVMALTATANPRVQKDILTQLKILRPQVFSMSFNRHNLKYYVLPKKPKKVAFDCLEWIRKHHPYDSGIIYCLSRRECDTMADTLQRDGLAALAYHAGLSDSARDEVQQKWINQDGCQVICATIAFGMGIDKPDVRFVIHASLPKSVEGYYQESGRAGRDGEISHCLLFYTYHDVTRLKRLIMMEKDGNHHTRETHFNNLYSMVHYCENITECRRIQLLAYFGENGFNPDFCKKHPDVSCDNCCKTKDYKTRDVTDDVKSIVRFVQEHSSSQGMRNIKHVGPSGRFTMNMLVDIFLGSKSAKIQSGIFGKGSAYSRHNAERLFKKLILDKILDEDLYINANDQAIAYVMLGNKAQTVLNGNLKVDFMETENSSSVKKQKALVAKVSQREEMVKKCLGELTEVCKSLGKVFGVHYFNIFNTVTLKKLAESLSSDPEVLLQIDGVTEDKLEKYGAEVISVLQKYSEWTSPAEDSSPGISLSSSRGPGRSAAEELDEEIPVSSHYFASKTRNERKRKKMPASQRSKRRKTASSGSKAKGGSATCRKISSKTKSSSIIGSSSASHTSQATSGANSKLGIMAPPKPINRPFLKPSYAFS
Chain of Ferritin light chain (Equus caballus) (P02791 2-175 limits assumed): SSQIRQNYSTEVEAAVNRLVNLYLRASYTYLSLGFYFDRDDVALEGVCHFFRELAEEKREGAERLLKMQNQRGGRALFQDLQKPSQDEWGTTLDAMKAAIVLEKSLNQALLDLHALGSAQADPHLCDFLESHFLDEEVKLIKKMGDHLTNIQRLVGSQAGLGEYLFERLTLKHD

On to `CCN(CC)c1ncnc2c1ncn2[C@@H]1O[C@H](COP(=O)(O)OP(=O)(O)C(Br)(Br)P(=O)(O)O)[C@@H](O)[C@H]1O`, for which the Potency result in assay [1], in [2], in assay [3], in assay [4], in assay [5] and in assay [6] was “inactive” in each case. Also, the Potency entry in assay [7], in assay [8], in assay [9], in assay [10] and in assay [13] was “inactive” throughout. For the same molecule, the call in [11] and in [12] was inactive.

In the case of `CCCN(CCC)CCc1c[nH]c2ccc(C(N)=O)cc12`, the Potency result in assay [1], in assay [2], in assay [3], in [4], in [5] and in assay [6] was “inactive” in each case. The Potency entry in assay [7], in assay [8], in [10], in [13], in assay [14] and in assay [15] was “inactive” throughout. Moreover, the Potency entry in assay [16] and in [17] was “inactive” throughout. Also, the call in assay [12] was inactive.

`Cc1o[nH]c(=O)c1CC(N)C(=O)O` (stereo unspecified): the Potency result in [1], in assay [2], in [3], in [4], in assay [5] and in assay [6] was “inactive” throughout. The Potency result in [7], in [8], in assay [9], in [10], in assay [15] and in assay [16] was “inactive” throughout. The Potency result in assay [17] was “inactive”. Besides, the molecule was called inactive in assay [11] and in assay [12].

On to `N#CC(C#N)=Cc1cc(O)c(O)c(O)c1`, for which the Potency entry in assay [1], in [2] and in [3] was “inactive” throughout. Besides, the Potency was 6.31 µM (active) in assay [4]; 10 µM (active) in [5]; 12.6 µM (active) in assay [6]; 12.6 µM (active) in [7]; 7.94 µM (active) in [9]; 11.2 µM (active) in assay [10]. Also, in assay [12], the molecule was called inactive.

With `C=CCN1CC[C@]23c4c5ccc(O)c4O[C@@H]2/C(=N/N=C2\CC[C@@]4(O)C6Cc7ccc(O)c8c7[C@@]4(CCN6CC=C)[C@@H]2O8)CC[C@@]3(O)C1C5`, the Potency entry in assay [1], in assay [2], in assay [3] and in assay [14] was “inactive” in each case. Further, the Potency in [4] is 2.51 µM (active); in assay [5] it was 3.16 µM (active); in [6], 2.24 µM (active); in assay [7], 2.82 µM (active); in assay [8], 8.91 µM (active); in assay [9], 2.51 µM (active). Further, in [10], the Potency is 2.82 µM (active).

For `C#CCN[C@H](C)Cc1ccccc1`, the Potency result in [1], in assay [2], in assay [3], in assay [4], in [5] and in assay [6] was “inactive” each time. Further, the Potency result in assay [7], in assay [8], in assay [9], in assay [10], in assay [13] and in assay [14] was “inactive” each time. Moreover, the Potency result in assay [15], in assay [16] and in assay [17] was “inactive” in each case. In addition, the call in [11] and in [12] was inactive.

Consider `O=C1C=CC(=O)C=C1`, for which the Potency in assay [1] is 14.1 µM (active). Besides, the Potency result in [2], in [3], in assay [4], in assay [5], in assay [6] and in assay [7] was “inactive” each time. The Potency result in assay [8], in [9], in assay [10], in assay [13], in assay [15] and in assay [16] was “inactive” in each case. The Potency entry in [17] was “inactive”. Besides, the call in assay [11] and in assay [12] was inactive.

As to `NCCCP(=O)(O)O`, the Potency entry in assay [1], in [2], in assay [3], in [4], in [5] and in [6] was “inactive” each time. Also, the Potency result in [7], in assay [8], in [9], in assay [10], in assay [15] and in assay [16] was “inactive” throughout. Besides, the Potency result in assay [17] was “inactive”. Further, in assay [12], the molecule was classed as inactive.
